The record followed here is PubChem BioAssay (NCI).

About 79,000 compounds went through this panel and 15% of them were active in at least one assay; those are over-represented in the sample as a whole. Values without a mark were called inactive. The source made the active and inactive calls. No stated cut-off is given here; in the data, active means growth inhibition above about 70%; inactive means the rest.

A short description of assay [1]: NCI Yeast Anticancer Drug Screen. Data for the rad50 strain (AID 155).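 Further: 0% = growth of vehicle-only cultures of the same strain.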 Particulars: S. cerevisiae rad50 strain growth inhibition; at 50.0 µM; stronger effect = higher value. The method in brief:
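Compounds were tested on a yeast strain with an engineered DNA damage repair alteration; the reported value is growth inhibition normalised to vehicle treatment.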

A short description of assay [2]: NCI Yeast Anticancer Drug Screen. Data for the mec2-1 strain (AID 157). Conditions: S. cerevisiae mec2-1 strain, at 50.0 µM, stronger effect = higher value. The essentials: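 Yeast mec2-1 mutant treated with compound. Readout: growth inhibition vs vehicle controls.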
Assay [3] can be described thus: NCI Yeast Anticancer Drug Screen. Data for the sgs1 mgt1 strain (AID 161).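 Further: 0% = growth of cultures given vehicle only.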 Conditions: S. cerevisiae sgs1 mgt1 strain, at 50.0 µM, stronger effect = higher value. The essentials:
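Inhibition of yeast growth, normalised to vehicle-treated controls, is reported for a strain bearing genetic alterations in DNA damage repair.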

Assay [4] in a line: NCI Yeast Anticancer Drug Screen. Data for the cln2 rad14 strain (AID 165).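 Further: 0% = growth equal to vehicle treated cultures.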 Particulars: S. cerevisiae cln2 rad14 strain, at 50.0 µM, stronger effect = higher value. The method in brief:
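cln2 rad14 yeast strain; compound exposure; growth inhibition read vs vehicle controls.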

The nature of assay [5]: NCI Yeast Anticancer Drug Screen. Data for the bub3 strain (AID 167). Conditions: S. cerevisiae bub3 mutant strain, at 50.0 µM, stronger effect = higher value. The method in brief: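 Growth of a checkpoint-deficient yeast mutant is measured after compound exposure. Values represent inhibition relative to vehicle.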
The nature of assay [6]: NCI Yeast Anticancer Drug Screen. Data for the mlh1 rad18 strain (AID 175). Particulars: S. cerevisiae mlh1 rad18 strain growth inhibition; at 50.0 µM; stronger effect = higher value. The essentials:
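Yeast w/ defined DNA-repair lesions; compound exposure; growth vs vehicle controls → % inhibition.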

Take `CC(N)Cc1ccc(Cl)cc1` (centres undefined): the growth inhibition was 14.5% in assay [1]; -0.3% in assay [2]; 1.9% in assay [3]; -15.6% in assay [4]; -14.9% in assay [5]; 3.6% in assay [6].

Take `CC(C)(C)C1(C)CN(N=O)C(=O)O1` (centres undefined): the growth inhibition in assay [1] was -5.05%; in assay [2], -9.7%; in assay [3], -9.5%; in assay [4], -26.1%; in assay [5], 5.85%; in assay [6], -15.5%.

As to `O=C1C=CC(=O)c2c(O)cccc21`, the growth inhibition in assay [1] is 27.4%; in assay [2], 13.2%; in assay [3] it was 38%; in assay [4], 15.4%; in assay [5], 41.3%; in assay [6], 29.2%.

Take `Cc1cc(Cl)ccc1[NH-].Cc1cc(Cl)ccc1[NH-].[Cl][Pt+2][Cl]`: the growth inhibition in assay [1] is 35.3%; in assay [2], 12.6%; in assay [3], 30.8%; in assay [4], 2.05%; in assay [5], 18.3%; in assay [6] it was 30.2%.

As for `CCCC(C)C1C(=O)N(C)C(=O)N(C)C1=O` (centres undefined), the growth inhibition in assay [1] was 14.2%; in assay [2], -1%; in assay [3] it was 11.4%; in assay [4], 9.9%; in assay [5], -4.75%; in assay [6], 14.9%.

`C[C@@]1(CCCCCCCCCCc2ccccc2)C[C@@]2(C)OC(=O)C[C@H]2OO1`: the growth inhibition in assay [1] was -15.1%; in assay [2], -6.05%; in assay [3] it was -20.2%; in assay [4] it was -39%; in assay [5], -80.7%; in assay [6], -25.6%.

For the compound `C[C@H]1CC(=O)C[C@@H]2CC[C@@H]3[C@H](CC[C@]4(C)C(OC(=O)c5cccc6c(=O)c7ccccc7[nH]c56)CC[C@@H]34)[C@]21C` (some centres undefined), the growth inhibition in assay [1] is 42.4%; in assay [2], 22%; in assay [3], 45.6%; in assay [4], 41.9%; in assay [5], 5.2%; in assay [6] it was 40.9%.

On to `O=C1C2CCN(CC2)C1(CO)CO`, for which the growth inhibition is -4.4% in assay [1]; -4.25% in assay [2]; -26.6% in assay [3]; -58.1% in assay [4]; -30.4% in assay [5]; -20.2% in assay [6].

Regarding `CC[n+]1c(/C=C/c2ccc(N(CCCl)CCCl)cc2)ccc2cc(NC(=O)/C=C/c3ccccc3)ccc21`, the growth inhibition in assay [1] is 82.1% (active); in assay [2] it was 86.5% (active); in assay [3], 87.7% (active); in assay [4] it was 85.5% (active); in assay [5], 86.5% (active); in assay [6] it was 82% (active).

Take `O=P(O)(O)CCCP(=O)(O)O.[Zn+2]`: the growth inhibition in assay [1] was -10.9%; in assay [2] it was -27.4%; in assay [3], -7.05%; in assay [4] it was -6.1%; in assay [5], -12.7%; in assay [6], 29.1%.

Regarding `CC(=O)C(C(C)=O)C(C)=O.CC(=O)C(C(C)=O)C(C)=O.CC(=O)C(C(C)=O)C(C)=O.[Cr]`, the growth inhibition in assay [1] was 25.2%; in assay [2], 2.8%; in assay [3], 11.2%; in assay [4], 7.25%; in assay [5] it was -3.6%; in assay [6] it was 5.25%.

As for `CCOc1ccc(Nc2nc(=O)[nH]c3ccccc23)cc1CN(CCCl)CCCl`, the growth inhibition in assay [1] was 18.7%; in assay [2], 0.95%; in assay [3], 10.5%; in assay [4], -19.4%; in assay [5], 1.3%; in assay [6] it was 22.4%.

Turning to `Oc1ccc(C=NCC2CCCC[N-]2)c(O)c1.Oc1ccc(C=NCC2CCCC[N-]2)c(O)c1.[Ni+2]` (centres undefined), the growth inhibition is 7.3% in assay [1]; 8% in assay [2]; 6.55% in assay [3]; 5.15% in assay [4]; 11.2% in assay [5]; -8.4% in assay [6].

For the compound `CN1CN(c2ccccc2)C2(CCN(CCc3csc4ccccc34)CC2)C1=O`, the growth inhibition in assay [1] is 29.9%; in assay [2], 12.2%; in assay [3], 17.8%; in assay [4] it was 16.9%; in assay [5], 3.5%; in assay [6], 19.4%.

Take `C=CCn1cc2c3c(cccc31)C1CC(C)CN(C)C1C2` (centres undefined): the growth inhibition in assay [1] is 34.5%; in assay [2], 36%; in assay [3] it was 25%; in assay [4], 39.9%; in assay [5], 33.6%; in assay [6] it was 28.9%.

Take `O=C(NC(Cc1ccccc1)C(=O)N(CCCl)CCCl)c1ccccc1` (centres undefined): the growth inhibition is -5.15% in assay [1]; -17.5% in assay [2]; 16.7% in assay [3]; 4.1% in assay [4]; -13.7% in assay [5]; 23.4% in assay [6].

`O=C(COc1ccc(Cl)c(Cl)c1)NCCc1cc[n+](Cc2ccc(Cl)cc2S(=O)(=O)F)cc1`: the growth inhibition in assay [1] was 7.45%; in assay [2], 5.4%; in assay [3], -9.05%; in assay [4], 31.5%; in assay [5] it was 1.8%; in assay [6], 11.9%.

Consider `CS(=O)(=O)OC1C2CC(C1OS(C)(=O)=O)C(c1ccccc1)C2C(=O)O` (centres undefined), for which the growth inhibition was 25% in assay [1]; 21% in assay [2]; 31.4% in assay [3]; 12.2% in assay [4]; -1.85% in assay [5]; 34.2% in assay [6].

On to `O=S(O)(O)=S.[Co+3].[NH-]CC[NH-].[NH-]CC[NH-].[NH2-].[NH2-]`, for which the growth inhibition is -8.05% in assay [1]; -6.85% in assay [2]; 2% in assay [3]; -19.4% in assay [4]; 14.8% in assay [5]; 7.05% in assay [6].
